High-throughput results deposited in PubChem BioAssay by National Center for Advancing Translational Sciences (NCATS).
ALDH1A1 block = blocks purified human ALDH1A1 activity. Purified ALDH1A1, NADH fluorescence, propionaldehyde substrate. Potency, µM (titrated, usually from 75.3 µM), for inactives: at the highest dose activity, negative = inhibition, hits mostly inhibitors. 220,000 tested, 7.3% active. AID 1030;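 note: potency is the fitted concentration of half-maximal effect; plate controls were no enzyme wells and a reference inhibitor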
Target sequence (P00352 whole entry, looked up): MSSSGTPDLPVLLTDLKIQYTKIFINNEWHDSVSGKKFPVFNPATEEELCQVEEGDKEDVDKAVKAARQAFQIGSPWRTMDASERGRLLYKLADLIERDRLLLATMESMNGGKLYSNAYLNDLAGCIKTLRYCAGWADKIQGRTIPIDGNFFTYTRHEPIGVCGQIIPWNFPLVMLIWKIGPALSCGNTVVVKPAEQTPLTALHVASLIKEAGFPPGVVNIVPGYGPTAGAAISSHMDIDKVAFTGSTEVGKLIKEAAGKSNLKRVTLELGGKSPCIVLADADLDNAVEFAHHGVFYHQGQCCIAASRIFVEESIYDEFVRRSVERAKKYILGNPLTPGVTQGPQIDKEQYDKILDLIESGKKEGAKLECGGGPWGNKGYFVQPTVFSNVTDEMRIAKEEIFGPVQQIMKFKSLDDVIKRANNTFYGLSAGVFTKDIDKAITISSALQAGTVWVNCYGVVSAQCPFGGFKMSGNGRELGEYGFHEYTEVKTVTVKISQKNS
HPGD inh = blocks human HPGD enzyme activity; P15428; purified HPGD, NADH fluorescence kinetic, PGE2 substrate; Potency, µM, for inactives: at the highest dose activity change, negative = inhibition, most hits filed as inhibitors; 150,000 tested, 4.3% active; note: potency is the fitted concentration of half-maximal effect
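NADH formation kinetics: reaction with 30 uM PGE2 and 1 mM NAD+ (final), 20 nM enzyme, Tris-HCl pH 8 with Tween 20, after 15 min compound preincubation at room temperature. Fluorescence change, last versus first of five reads.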
PNC assembly inh = perinucleolar compartment assembly inhibition; PC3M PTB-GFP, PNC prevalence imaging, 16 h; active compounds read low; activity change (PNC), negative = inhibition, % at 10 µM; 140,000 tested, 3.1% active;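 active = readout at or below -70, meaning at least 70% loss of cells showing the perinucleolar compartment, a nuclear body marking cancer cells; inconclusive = readout between -30 and a set limit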;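 note: plate controls were DMSO wells for no effect and camptothecin positive control wells for full effect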
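Compounds are pinned in duplicate onto adhered PC3M cells stably expressing GFP-tagged PTB and incubated 16 h at 37 C. Cells are then fixed, nuclei stained with Hoechst, and PNC-positive cells counted.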
An asterisk follows results filed as active; ? = inconclusive; . = no result given; [ ] = another dose, or the depositor's remark. This is a sample that favours compounds with a hit; in the whole collection about 11% have one here. Unless noted, calls come from the whole dose curve; as a rule, active = well fitted inhibition curve with a large enough effect (not every such curve was filed as active); inconclusive = small, poorly fitted or top-dose-only effect, or another doubt; inactive = no such curve, though single readings can be large or run the other way. Unless noted, % is set by controls: 0 for no effect and ±100 for the full control effect.

SMILES	ALDH1A1 block	HPGD inh	PNC assembly inh
CCc1cccc(CC)c1NC(=O)CSc1nnc(CCC(=O)O)c(=O)[nH]1	-6%	.	.
CCCC1(C)NC(=O)c2ccccc2O1 (configuration not stated)	6%	.	.
CN1/C(=C\C=N\NC(=O)c2ccccc2Br)C(C)(C)c2ccccc21	28µM*	-30%	-9
O=C(CSCc1cnn(-c2ccccc2)c1-n1cccc1)NCc1ccccn1	9%	.	.
O=C(NNc1ccccc1)C(=O)NNS(=O)(=O)c1ccc(CCCl)cc1	6.3µM*	.	.
CC1(C(=O)CSc2n[nH]c(-c3ccccc3Cl)n2)CCC(=O)O1 (configuration not stated)	?	-19%	151
COc1ccc(C(=O)Nc2ccc(C3(C#N)CCCC3)cc2)cc1	1.3µM*	.	.
CCCCOC(=O)c1[nH]c2c(c1C)C(=O)CC(c1cc(OC)c(OC)c(OC)c1)C2 (configuration not stated)	5µM*	-4%	-7
CCOC(=O)CCCNC(=O)COC(=O)c1ccc(O)cc1	15%	-9%	42
N#CC1=C2SCCN2C(=O)C(C#N)C12CCCCC2 (configuration not stated)	0.56µM*	.	?
CSc1cc(/C=N/O)c(SC)s1	?	11µM*	-5
Cc1nc(NC2CCCCC2)c2nc(-c3ccccc3)n(C(C)CN(C)C)c2n1 (configuration not stated)	?	-29%	.
O=C(C=C1SCCS1)/C=C/c1ccco1	-16%	-9%	1
Cc1ccc(/C=[N+](\[O-])c2ccc(N(C)C)cc2)c2nsnc12	1.1µM*	.	.
COc1cc(C(=O)NCCOc2cccc(C)c2)c(Br)c(OC)c1OC	-5%	7%	11
COc1ccc(CC(=O)NCc2nnc(SCc3ccc([N+](=O)[O-])cc3)n2C)cc1	-5%	.	.
CC1CCCCC1NCC#CCOc1ccc(Cl)cc1 (configuration not stated)	-25%	.	.
CC(=O)OCCCNc1cc(Sc2ccc(C)cc2)c2nonc2c1[N+](=O)[O-]	-13%	-22%	?
COC(=O)C/C=C\[C@@H](C)[C@@H](/C=N\OC[C@@H]1O[C@H](c2ccccc2)C=C[C@@H]1Oc1ccc(OC)cc1)OC	-10%[13.5 µM]	.	.
CCCNS(=O)(=O)c1ccc(C(=O)NCC2CCCO2)cc1 (configuration not stated)	12%	-18%	?
CC(=O)c1cccc(NC(=O)N2CCC(NC(=O)C34CC5CC(CC(C5)C3)C4)CC2)c1	-5%	.	.
CS(=O)(=O)NCCSCc1ccco1	?	2%	-82*
O=C(NC(=S)NNC(=O)c1ccccc1[N+](=O)[O-])c1ccccc1	10µM*	32µM*	3
O=C(O)[C@H]1CCCC[C@@H]1c1c2ccc(=O)c(O)c-2oc2c(O)c(O)ccc12	-9%[13.5 µM]	4.5µM*	.
CCn1c(SCc2ccccc2Cl)nc2nc3c(cc2c1=O)CCCC3	16µM*	-13%	6
SMILES	ALDH1A1 block	HPGD inh	PNC assembly inh
CC(C)(C)c1ccc(CN2C(=O)CSC2=O)cc1	-3%	.	.
C=CCc1c(C)nc(SC)nc1Nc1ccc(C(C)=O)cc1	8.9µM*	-30%	15
CC(C)=NOCc1ccc(-c2cn([C@@H]3COC[C@@H]3O)nn2)cc1	3%[13.5 µM]	.	.
COC(=O)/C(=C1/Oc2ccc(C(C)(C)C)cc2S1)C(F)(F)F	13%	-5%	?
NC(N)=NCCN1CCCCCCC1	9%	-3%	.
O=C1c2ccccc2C(=O)C1c1ccnc2ccccc12	3%	2%	-20
CC(C)(C)n1nnnc1C(c1cccnc1)N1CCN(C2CCCCC2)CC1 (configuration not stated)	5%	-4%	-84*
Cc1cccc(C)c1NC(=O)CSc1nnc(-c2cccnc2)o1	-5%	.	.
Cn1nc(-c2ccccc2)c(CO)c1Oc1ccc(F)cc1	-5%	.	.
Cc1cc(C)cc(C(=O)Nc2ccc(NC(=O)Cc3ccccc3)cc2)c1	3%	.	.
NCCCCN	6%	-8%	.
O=C(NCc1ccccc1F)C1CCN(C(=O)c2sccc2-n2cccc2)CC1	2.5µM*	.	.
Cc1ccc(Nc2nnns2)cc1	2.5µM*	22µM*	25
Cc1noc(/C=C/N(C)C)c1S(=O)(=O)N1CCCC(C(=O)NC(C)c2ccccc2)C1 (configuration not stated)	7.5µM*	32µM*	13
O=C(Oc1cccc(OC(=O)N2CCCCC2)c1)N1CCCCC1	-1%	.	.
Cc1cc(C)c(Nc2ncnc(N)n2)c(C)c1	11%	.	.
Cc1nnc(SCC(=O)Nc2ccccc2)[nH]c1=O	-6%	-11%	35
COC(=O)c1ccc(C2c3c(oc4ccccc4c3=O)C(=O)N2CCCN2CCOCC2)cc1 (configuration not stated)	?	-12%	-17
CC1=C(C(=O)OCc2ccccc2)C(c2ccc(Cl)cc2Cl)NC(=O)N1CCCC(=O)O (configuration not stated)	-1%	-13%	?
Nc1nc(Nc2ccccc2)nc(N2CCOCC2)c1[N+](=O)[O-]	13µM*	-7%	32
COc1ccc(NC(=S)NC(C)c2ccncc2)cc1OC (configuration not stated)	1%	.	.
COc1ccc(C(=O)N2CCC3(CCCN(c4cccc(-c5ccccc5)c4)C3)CC2)cc1	22µM*	-23%	.
Cc1ccc2cc(C(c3nnnn3C3CCCC3)N(Cc3cccnc3)Cc3ccco3)c(=O)[nH]c2c1 (configuration not stated)	?	-7%	?
Cc1nn(-c2ccccc2)c2c1C1(C(=O)N(C(C)C)c3ccccc31)C(C#N)=C(N)O2 (configuration not stated)	1.1µM*	-6%	-10
N#Cc1cn(CC(=O)N2CCCc3ccccc32)c2ccccc12	-8%	-20%	66
SMILES	ALDH1A1 block	HPGD inh	PNC assembly inh
CCOC(=O)N1C=CC(C)=C[C@@H]2[C@@H](N3C(=O)c4ccccc4C3=O)C(=O)N21	2%	3%	-30
CCC1=C(OC(=O)N(CC)CC)N2C(=O)OC(=NCCOC)[C@]2(C)[C@H]2C1=CC[C@H]1C(=O)NC(=O)[C@H]12	-8%	-5%	.
CCCCCCCCCCCCCCCCCCO	11%	-8%	.
CC(C(=O)Nc1cccc(S(=O)(=O)N2CCOCC2)c1)N1CCN(C/C=C/c2ccccc2)CC1 (configuration not stated)	8%	.	.
CCn1c(C(C)NC(=O)c2cccc(C)c2)n[nH]c1=S (configuration not stated)	3%	.	.
COCCCN1C(=O)C(O)=C(C(=O)c2ccco2)C1c1ccccc1 (configuration not stated)	28µM*	-11%	?
CN(C)C(=O)N1CCC(C(=O)NCc2ccccc2Cl)CC1	4%	-5%	36
CCOC(=O)c1c(-c2cccc3ccccc23)csc1NC(=O)C1C2CCC(O2)C1C(=O)O (configuration not stated)	3%	-11%	-4
Cc1cccc(C(=O)N[C@H](C(=O)OCC(=O)NC2CCS(=O)(=O)C2)C(C)C)c1 (some centres not stated)	5%	-9%	?
Cc1cnc(CNc2ccnc(-c3ccccc3C)n2)cn1	6%	.	.
O=C(CCc1ccccc1)NNC(=O)c1cccc(F)c1	6%	.	.
O=C(NNc1ccc([N+](=O)[O-])cc1)C1C2CCCCC21 (configuration not stated)	25µM*	-8%	18
CO[C@@H]1C=CO[C@]2(C)Oc3c(C)c(O)c4c(O)c(c(C=NN5CCN(C)CC5)c(O)c4c3C2=O)NC(=O)C(C)=CC=C[C@H](C)[C@H](O)[C@H](C)[C@H](O)[C@H](C)[C@H](OC(C)=O)[C@H]1C	-2%[20.9 µM]	-3%	.
Cc1ccc(NC(=O)CSCc2n[nH]c(=O)[nH]2)c(Br)c1	10%	.	.
Cc1cc(=O)[nH]c(=O)n1Cc1ccccc1	3%	.	.
